# Measurements from PubChem BioAssay AID652257 (The Scripps Research Institute Molecular Screening Center, 2013).
# The whole screen tested about 370,000 compounds, of which about 4,800 (1.3%) were called active.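 Rule for the calls: active = inhibition above about 21% made by adding two undisclosed values (limit read from the data); inactive = the rest.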 For the sample, actives were picked, then their nearest neighbours and some compounds at random.
# Target: Protein arginine N-methyltransferase 1 (Homo sapiens) (UniProt Q99873)
# Experiment: PRMT1 methyltransferase inhibitors, primary screen, biochemical, fluorescence polarization (AID 652257)
# Details: recombinant PRMT1, activity-based probe fluorescence polarization; at 2.79 µM; active compounds read high
# Chain of Protein arginine N-methyltransferase 1 (Homo sapiens) (Q99873 whole entry, looked up): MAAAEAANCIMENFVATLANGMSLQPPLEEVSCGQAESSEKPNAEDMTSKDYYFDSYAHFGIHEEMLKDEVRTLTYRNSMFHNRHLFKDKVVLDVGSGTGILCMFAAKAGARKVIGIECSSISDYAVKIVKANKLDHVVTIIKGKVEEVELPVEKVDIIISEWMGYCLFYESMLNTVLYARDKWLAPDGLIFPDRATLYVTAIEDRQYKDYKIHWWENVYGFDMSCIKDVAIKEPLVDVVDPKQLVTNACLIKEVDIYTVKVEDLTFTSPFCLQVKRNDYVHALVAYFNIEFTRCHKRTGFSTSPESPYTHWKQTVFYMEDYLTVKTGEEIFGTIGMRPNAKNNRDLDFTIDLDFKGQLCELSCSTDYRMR
row,Structure (SMILES),inhibition
1,COc1cccc(/C=C/C(=O)OCC(=O)N2CCCc3ccccc32)c1,-0.48% (inactive)
2,CN(C)c1ccc(C(CC(=O)O)C(=O)O)cc1 (stereo not given),39.2% (active)
3,Cc1ccccc1-c1ccc2c(c1)O[C@@H](CN(C)Cc1ccc(C(=O)O)cc1)[C@@H](C)CN([C@H](C)CO)S2(=O)=O,-1.8% (inactive)
4,C=C1C(C(C)C)N(C)C2=NC(c3ccccc3)CC(=O)N12 (stereo not given),-3.21% (inactive)
5,COC(=O)c1ccc(/C=N/N2C(C)CCCC2C)cc1 (stereo not given),-0.34% (inactive)
6,CCC(NC(=O)C1C2C=CC3(CN(Cc4ccccc4)C(=O)C13)O2)c1ccccc1 (stereo not given),2.19% (inactive)
7,COc1ccccc1-n1c(SCC(=O)Nc2ccc(Cl)cc2)nc(O)c(Cc2ccccc2)c1=O,34.5% (active)
8,CN1[C@H](Cc2ccccc2)COc2cccc(N3CCSCC3)c2S1(=O)=O,6.45% (inactive)
9,C[C@@H]1CN([C@@H](C)CO)C(=O)c2cccc(NC(=O)Nc3cccc4ccccc34)c2O[C@H]1CN(C)S(=O)(=O)c1ccccc1F,-7.41% (inactive)
10,COC(C[C@@H](O)[C@H](C)[C@H](O)COCc1ccccc1)OC,-0.18% (inactive)
11,CN(C(=O)COC(=O)c1cc(-c2ccco2)nc2ccccc12)C1CCS(=O)(=O)C1 (stereo not given),21.6% (active)
12,CC(C)N1CCCCC(NC(=O)C(C)(C)C)C1=O (stereo not given),-1.77% (inactive)
13,O=C(CSc1nnc(C2CC2)n1Cc1ccccc1)Nc1cccnc1Cl,4.21% (inactive)
14,COc1nc(NCc2ccc(Cl)cc2)nc(OC)n1,-0.93% (inactive)
15,O=c1cc(CCl)nc2scc(-c3ccccc3)n12,6.61% (inactive)
16,O=C(CCl)NC1CCCCN(Cc2cccc(C(F)(F)F)c2)C1=O (stereo not given),3.41% (inactive)
17,COC(=O)c1ccc(NCc2cc(O)ccc2O)cc1,28.5% (active)
18,Cc1cccc(NC(=O)c2nc(S(=O)(=O)Cc3ccccc3)ncc2Cl)c1,31.1% (active)
19,COc1ccc(Cl)cc1C=CC=NNC(=O)c1ccncc1,-0.1% (inactive)
20,CCN(C(=O)c1ccc(Br)cc1)c1ccccc1,-3.92% (inactive)
21,COc1cc(C(=S)NCc2ccccc2)cc(Br)c1O,27.5% (active)
22,CC(C)(C)c1ccc(C(=O)Nc2cc(Cl)c(Br)cc2C(=O)O)cc1,-1.7% (inactive)
23,Nn1c(SCC(=O)N2c3ccccc3Sc3ccccc32)nnc1-c1n[nH]c2c1CCC2,5.44% (inactive)
24,N#Cc1ccc(OC[C@@H](O)CN2CCC(C(O)(c3ccccc3)c3ccccc3)CC2)c(F)c1,-0.03% (inactive)
25,CCCn1c(C(Cc2ccccc2)NC(=O)COC)nc2ccccc21 (stereo not given),21.6% (active)
26,CC(NC(=S)NC1CCCCC1)C(c1ccccc1)N1CCOCC1 (stereo not given),0.42% (inactive)
27,CCC(c1ccc(NC(=O)OC(C)(C)C)cc1)c1cc(OC)cc(OC)c1 (stereo not given),0.65% (inactive)
28,O=C(NCc1ccc(Cl)cc1)C1CCCN(c2nc3ccccc3o2)C1 (stereo not given),4.6% (inactive)
29,COc1ccccc1C(=O)NC1CCCCN(C(C)C)C1=O (stereo not given),2.65% (inactive)
30,C=C(C)C1CC23C(=O)C4(C(=O)c5ccccc5)C[C@@]5(C)CCC(CC2C1(C)C)(C4=O)C35OC (stereo not given in full),3.86% (inactive)
